Source: PubChem BioAssay (NCI)
The panel holds about 79,000 compounds, 15% with a hit somewhere; the sample as a whole holds those more often. Rule as the data show it: active = growth inhibition above about 70%; inactive = the rest.

Tests used:
[1] = NCI Yeast Anticancer Drug Screen. Data for the rad50 strain (AID 155);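 also: 0% = growth of vehicle-only cultures of the same strain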; settings: S. cerevisiae rad50 strain growth inhibition; at 50.0 µM; active compounds read high
Procedure, shortened: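 DNA repair mutant yeast, compound exposure, growth read-out; inhibition is taken relative to vehicle.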

[2] = NCI Yeast Anticancer Drug Screen. Data for the mec2-1 strain (AID 157); settings: S. cerevisiae mec2-1 strain, at 50.0 µM, active compounds read high
Procedure, shortened: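 Strain: mec2-1 (DNA repair/cell cycle alteration). Compound exposure, then growth measured; inhibition expressed relative to vehicle.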

[3] = NCI Yeast Anticancer Drug Screen. Data for the sgs1 mgt1 strain (AID 161);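 also: 0% = growth of cultures given vehicle only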; settings: S. cerevisiae sgs1 mgt1 strain, at 50.0 µM, active compounds read high
Procedure, shortened: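 Inhibition of yeast growth, normalised to vehicle-treated controls, is reported for a strain bearing genetic alterations in DNA damage repair.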

[4] = NCI Yeast Anticancer Drug Screen. Data for the cln2 rad14 strain (AID 165);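 also: 0% = growth equal to vehicle treated cultures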; settings: S. cerevisiae cln2 rad14 strain, at 50.0 µM, active compounds read high
Procedure, shortened: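 Compounds are applied to the cln2 rad14 yeast strain, and growth is then compared with that of vehicle-treated cultures to give inhibition.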

[5] = NCI Yeast Anticancer Drug Screen. Data for the bub3 strain (AID 167); settings: S. cerevisiae bub3 mutant strain, at 50.0 µM, active compounds read high
Procedure, shortened: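 In this screen, a yeast mutant lacking normal mitotic checkpoint function is challenged with compound. Relative growth versus vehicle gives the inhibition value.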

[6] = NCI Yeast Anticancer Drug Screen. Data for the mlh1 rad18 strain (AID 175); settings: S. cerevisiae mlh1 rad18 strain growth inhibition; at 50.0 µM; active compounds read high
Procedure, shortened: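 Read-out is yeast growth inhibition, calculated against vehicle-only controls. The compound was applied to a strain engineered with DNA damage repair alterations.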

Measured: growth inhibition

O=C(O)c1cc(C(=O)O)cc(N2C(=O)c3ccccc3C2=O)c1
inactive: [1] 1.45% | [2] -30.4% | [3] -22.4% | [4] 39.3% | [5] -6.1% | [6] 0.5%

Nc1c(Cl)ncnc1Nc1ccc(O)cc1
inactive: [1] -3.85% | [2] -1.2% | [3] 5.2% | [4] 5.8% | [5] 24.8% | [6] 1.4%

O=c1[nH]c(=S)[nH]c2c1CN(CCCN1CCOCC1)CN2
inactive: [1] 10.3% | [2] -8.7% | [3] -15.8% | [4] 3.2% | [5] -25.1% | [6] 5.45%

COC(c1ccc(C(C)(C)C)cc1)(c1ccc(C(C)(C)C)cc1)c1cc(C(O)(c2cc(C(OC)(c3ccc(C(C)(C)C)cc3)c3ccc(C(C)(C)C)cc3)c(C)cc2C)c2cc(C(OC)(c3ccc(C(C)(C)C)cc3)c3ccc(C(C)(C)C)cc3)c(C)cc2C)c(C)cc1C
inactive: [1] -26.8% | [2] -12.7% | [3] -12.8% | [4] 13.8% | [5] -17.8% | [6] -9.05%

COc1cccc(C)c1C(O)CC1CCCN1 (stereo unspecified)
inactive: [1] 21.6% | [2] 3.75% | [3] 7.2% | [4] 29.8% | [5] 11.7% | [6] 6.05%

COC(=O)C12C3C4C1C1C2C3C41C(=O)OC(C)(C)C (stereo unspecified)
inactive: [1] 18% | [2] 1.35% | [3] 9.2% | [4] 4.5% | [5] 23.9% | [6] 15.2%

COC(C)CCOC(=O)c1ccccc1 (stereo unspecified)
inactive: [1] -33% | [2] -17.6% | [3] -14.2% | [4] -29.7% | [5] -29.9% | [6] -31.2%

CCc1cccc(C(=O)NCCN(C)C)c1[N+](=O)[O-]
inactive: [1] -10.4% | [2] -17.9% | [3] -12.2% | [4] 22% | [5] -11.9% | [6] -5%

[Cl][Bi]([O]c1ccccn1)[O]c1ccccn1
inactive: [1] 9.9% | [2] -1.55% | [3] -13.4% | [4] 17.4% | [5] 28.6% | [6] -25.8%

Cc1ccc(NC(=O)Oc2ccc3ccccc3c2)cc1NC(=O)Oc1ccc2ccccc2c1
inactive: [1] 1.35% | [2] -19.4% | [3] -4.45% | [4] -86.5% | [5] 4.9% | [6] -1.85%

COC(=O)C1(CCCCCBr)CCCCCCCCCCC1=O (stereo unspecified)
inactive: [1] -8.6% | [2] -15.4% | [3] 24.1% | [4] 12.7% | [5] -25% | [6] -34.5%

ClC[C@H]1C[C@@H]2C[C@@H]1[C@H]1O[C@@H]21
inactive: [1] -7.4% | [2] -21.6% | [3] -11.2% | [4] -5.35% | [5] -9.6% | [6] 10.8%

CCOC(OCC)/C(C)=N/N(C)C
inactive: [1] 5.05% | [2] 8.95% | [3] -5.35% | [4] 7.3% | [5] -6.1% | [6] -2.5%

COc1ccc(/C=C/c2nc(=S)[nH][nH]2)cc1OC
inactive: [1] -18.1% | [2] -21.5% | [3] 12.7% | [4] 12.3% | [5] 25.1% | [6] -3.1%

COc1cccc(N2C(=O)CC(=P(c3ccccc3)(c3ccccc3)c3ccccc3)C2=O)c1
inactive: [1] 40% | [2] 20.6% | [3] 23.9% | [4] -21.7% | [5] -7.9% | [6] 13.4%

CCOc1ccc(C(C)(CC)c2cc3c(cc2OC)OCO3)cc1 (stereo unspecified)
inactive: [1] -18.9% | [2] -14.3% | [3] -23.3% | [4] 3.55% | [5] -20.1% | [6] 3.85%

O=C(N/N=C\c1ccc([N+](=O)[O-])cc1)Nc1cccc2ccccc12
inactive: [1] -49% | [2] 13.3% | [3] -42.4% | [4] -14.4% | [5] -1% | [6] -41.8%

Cc1nn(C)c2ncnc(N)c12
inactive: [1] 10.8% | [2] 0.55% | [3] 17% | [4] -7.8% | [5] -8.85% | [6] 7.7%

NS(=O)(=O)c1ccc(Nc2c3ccccc3nc3ncccc23)cc1
inactive: [1] -6.85% | [2] 7.35% | [3] 13.9% | [4] -11.8% | [5] 9.2% | [6] 16.9%

Nc1nc(-c2ccccc2)cc(-c2cc(Cl)ccc2O)n1
inactive: [1] 13.9% | [2] -0.55% | [3] -3.1% | [4] 20.5% | [5] 6.4% | [6] 6.55%

CCS(=O)c1ncc2cnccn12 (stereo unspecified)
inactive: [1] 2.35% | [2] 1.3% | [3] 15.4% | [4] -17.8% | [5] 8.3% | [6] -18.8%
